# Shown are actives, neighbours in structure and some others; about 4.7% of the full set was active somewhere.
# TRHR agonist – qHTS for Small Molecule Agonists and Allosteric Enhancers of Human TRH Receptor: Primary Screen for Agonists; Thyrotropin-releasing hormone receptor (Homo sapiens), P34981; TRHR cells, calcium flux fluo-8, FDSS agonist mode; activation, % at 2 µM; 360,000 compounds, 0.18% hits
#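 Agonist-mode FDSS calcium read (Ex 480/Em 530, 1 s cycles) in 1536-well TRHR cells with fluo-8 dye, after 10-cycle baseline and 23 nL compound addition; TRH at EC20 (10 nM final) added afterwards for the enhancer phase.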
# D1 PAM – Potentiators of Human D1 Dopamine Receptor: qHTS. D(1A) dopamine receptor (Homo sapiens), P21728. HEK293 TREx D1 cells, calcium flux, dopamine EC20 potentiation. potentiation, % at 10 µM. 360,000 compounds, 0.036% hits. AID 504651, 2011; in the data active = potentiation above about 30%
# Target sequence (P21728 whole entry, looked up): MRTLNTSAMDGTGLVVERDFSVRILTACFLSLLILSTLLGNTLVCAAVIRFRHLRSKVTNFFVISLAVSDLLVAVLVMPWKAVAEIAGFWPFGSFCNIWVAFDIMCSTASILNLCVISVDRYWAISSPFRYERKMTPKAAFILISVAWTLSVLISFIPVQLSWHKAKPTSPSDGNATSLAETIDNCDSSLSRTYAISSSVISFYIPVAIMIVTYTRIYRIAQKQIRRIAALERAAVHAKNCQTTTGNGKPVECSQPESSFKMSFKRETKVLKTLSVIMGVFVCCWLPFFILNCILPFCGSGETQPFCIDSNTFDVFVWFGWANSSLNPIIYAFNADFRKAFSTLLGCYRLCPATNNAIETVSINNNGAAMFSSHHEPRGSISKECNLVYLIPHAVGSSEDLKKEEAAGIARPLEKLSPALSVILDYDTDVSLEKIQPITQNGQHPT
# D1 agonist – Allosteric Agonists of the Human D1 Dopamine Receptor: qHTS; D(1A) dopamine receptor (Homo sapiens), P21728; HEK293 T-REx D1 cells, calcium flux, agonist mode; activation, % at 2 µM; 360,000 compounds, 1% hits
#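 Tetracycline-induced HEK293 TREx D1 cells, force-coupled to calcium signalling, were dye-loaded with a no-wash calcium kit. Compound was pin-added after a 10 s baseline. Fluorescence was read kinetically at 1 cycle/s for 180 s, with calcium rises flagged as agonism.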
# TRHR enhancer – qHTS for Small Molecule Agonists and Allosteric Enhancers of Human TRH Receptor: Primary Screen for Enhancers. TRHR cells, fluo-8 calcium fluorescence, EC20 TRH enhancement. enhancement, % at 2 µM. 360,000 compounds, 0.66% hits; in the data active = enhancement above about 30%
#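 Enhancer read-out: after compound pinning and an initial kinetic agonist-mode read, an EC20 of TRH (10 nM final) was injected and fluo-8 calcium signal (Ex 480/Em 530) followed at 1 s/cycle for 100 cycles in TRHR-expressing cells.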
# D1 antag – Antagonist of Human D 1 Dopamine Receptor: qHTS; HEK293 TREx D1 cells, calcium flux, dopamine EC80; hits give low values; activity change, negative = inhibition, % at 10 µM; 360,000 compounds, 3.2% hits; AID 504652, 2011; in the data active = activity change below about -30%
#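 After overnight tetracycline induction at 30 C, force-coupled D1 HEK293 cells took up a no-wash calcium dye at room temperature. Compounds were added and monitored 180 s, and the response to EC80 dopamine was then recorded.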
# Numbers stand for hits; i = inactive; nt = no result shown; ! = a repeat was not active. Rule as the data show it, unless noted: active = activation above about 30%; inactive = the rest.
SMILES,TRHR agonist,D1 PAM,D1 agonist,TRHR enhancer,D1 antag
CC(C)(CO)NCc1c(OCc2ccc(Cl)cc2)ccc2ccccc12,i,i,35,i,i
COc1ccc(NC(=O)C(C)n2nc(C)c3c(C)n(-c4ccccc4)nc3c2=O)cc1Cl (stereo not drawn),i,i,i,i,i
COc1ccc(CNc2ncc(-c3ccccc3)n2C)c(OC)c1OC,i,i,i,i,-30
CCc1nc(Nc2ccc(OC)cc2OC)c2oc3ccccc3c2n1,i,i,i,i,i
C/C(=N/NC(=O)CNC(=O)C1COc2ccccc2O1)c1ccc([N+](=O)[O-])cc1 (stereo not drawn),i,i,i,i,i
O=C(COC(=O)C1C2CC3OC(=O)C1C3C2)Nc1cccc(C(F)(F)F)c1 (stereo not drawn),i,nt,i,i,i
CCOc1ccc(NC(=O)c2nn(C)c3c2CS(=O)(=O)c2ccccc2-3)cc1,i,i,i,i,i
COc1cc(S(=O)(=O)N2CCN(Cc3cccs3)CC2)ccc1NC(C)=O,i,nt,i,i,i
COCCNc1nc2c(c(=O)n(C)c(=O)n2C)n1Cc1c(F)cccc1Cl,i,i,i,i,i
COc1ccc(Br)cc1CNC(=O)c1ccc(-n2c(C)cc3c2CCC(C)C3)cc1 (stereo not drawn),i,i,i,i,i
COc1ccc(N2CCN(c3ccc(N4C(=O)COCC4=O)cc3[N+](=O)[O-])CC2)cc1,i,i,i,i,-31
O=C(OCCN1C(=O)c2ccccc2C1=O)c1cc(S(=O)(=O)N2CCOCC2)ccc1F,i,i,i,i,i
CCc1cc(=O)oc2c(CNCc3c(F)cccc3Cl)c(O)ccc12,i,i,i,i,i
Cc1ccccc1NS(=O)(=O)c1ccc2[nH]cc(C(=O)NC(C)c3ccccc3)c(=O)c2c1 (stereo not drawn),i,i,i,i,-43
O=C(CCN=C1NS(=O)(=O)c2ccccc21)OCC(=O)c1ccccc1,i,i,i,i,i
O=C(Cn1c(=O)n(Cc2nc(-c3ccccc3)no2)c(=O)c2ccccc21)Nc1cccc(Cl)c1,i,i,i,i,i
Cc1ccc(C(=O)NCCCNc2ccccc2[N+](=O)[O-])cc1,i,i,i,i,-44
Cn1cccc1/C=N/n1c(-c2ccc(Cl)cc2Cl)n[nH]c1=S,i,i,44,i,i
CN1CCC(Oc2ccc(Sc3ccccc3)cc2)CC1,i,i,78,i,i
COc1ccc(C)cc1NC(=O)Cn1c(=O)cc(C)c2c(C)nn(C)c21,i,i,i,i,-30.8
O=S(=O)(c1ccccc1)c1nc(-c2cccs2)oc1N1CCCCC1,i,i,i,36,i
CN(C)C(CNC(=O)c1ccc(NS(=O)(=O)c2ccc(F)cc2)cc1)c1ccco1 (stereo not drawn),i,i,i,i,i
COc1ccc(CCN2C(=O)CN=C2Nc2ccc(F)cc2)cc1OC,i,i,i,i,-39.3
CCC(=O)N/C(=N/c1nc(C)cc(C)n1)Nc1ccc(C)cc1,i,i,i,i,-43
Cc1ccc(C(=O)C(C)OC(=O)CCN=C2NS(=O)(=O)c3ccccc32)cc1 (stereo not drawn),i,i,i,i,-39
SMILES,TRHR agonist,D1 PAM,D1 agonist,TRHR enhancer,D1 antag
CCOC(=O)C1(Nc2nccs2)Sc2ccccc2NC1=O (stereo not drawn),i,i,i,i,-33.6
CCOC(=O)CNS(=O)(=O)c1ccc(S(=O)(=O)N2CCCC2)cc1,i,i,i,i,-103
COc1cc2c(cc1OC)C(C)N(C(=O)c1ccc(Cl)c(S(=O)(=O)N3CCCCC3)c1)CC2 (stereo not drawn),i,i,i,i,i
COc1ccc(N2CCN(C(=O)COC(=O)CCOc3ccc(C)cc3)CC2)cc1,i,i,i,i,-31
O=C(Nc1ccc(F)cc1)c1ccccc1Oc1ccc(C(F)(F)F)cc1[N+](=O)[O-],i,i,i,i,i
COc1ccc(Nc2sc(C(=O)c3ccccc3)c(N)c2C(=O)Nc2cc(C)ccc2C)c(OC)c1,i,i,47,i,i
